Assay outcomes deposited in PubChem BioAssay by several laboratories.
Rows were chosen to be rich in hits. Some 3% of all compounds tested hit in one or more screens of this group.
TRPM1 prom inh – inhibitors of MITF-dependent TRPM1 promoter reporter, primary screen, cell-based, SK-MEL-5, single point, luciferase. AID 488899, 2010. inhibition, % at 12.5 µM. SK-MEL-5 TRPM1 promoter luciferase, 24 h. actives 0.83% (n = 330,000);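 active = mean inhibition across replicates of 60% or more, whatever share of single replicates reaches that level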
LMP1 NFkB inh – EBV LMP1-driven NF-kappaB luciferase reporter inhibitors, primary screen, cell-based, luminescence, single point; LMP1-induced NF-kappaB luciferase reporter cells; inhibition, % at 12.5 µM; actives 0.69% (n = 350,000); in the data active = inhibition above about 41%;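 note: 0% = neutral control wells and 100% = reference inhibitor control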
HIF-2a block – HIF-2a reporter inhibitors, primary screen, luminescence, 786-0 RCC cells; inhibition, % at 18.8 µM; actives 0.72% (n = 360,000); 786-0 RCC cells HIF-2a reporter, luciferase luminescence, overnight;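 active = inhibition of the luminescence signal of 40% or more relative to plate controls, in a single-dose primary screen at 18.75 µM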
CF NFkB inh – inhibitors of PAF-induced NF-kB signaling, primary screen, cell-based, GFP fluorescence, uHTS | KKLEB NF-kB-GFP reporter, GFP fluorescence overnight | inhibition, % at 5 µM | actives 0.86% (n = 360,000);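 active = at least 50% inhibition at 5 µM, scaled per plate between neutral and stimulator controls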;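 note: PAF is a Pseudomonas aeruginosa culture filtrate used as stimulus; plate controls were PAF-stimulated DMSO wells for no effect and unstimulated DMSO wells for full effect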
KKLEB cytotox – cytotoxicity in KKLEB CF airway cells, primary screen, cytotoxicity control for CF NF-kB inhibitor project, cell-based, uHTS, fluorescence assay plates; activity change (cytotoxicity), % at 5 µM; KKLEB CF airway cells viability, ATPlite luminescence, overnight; stronger effect = lower value; cells stimulated with P. aeruginosa culture filtrate; actives 0.36% (n = 360,000);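 active = corrected activity change at or below -50% at 5 µM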
Peg3 promoter – Peg3 promoter-driven luciferase inhibitors, primary screen, cell-based, HeLa, luciferase luminescence; HeLa PEG-Prom luciferase reporter, overnight; inhibition, % at 20 µM; actives 1.7% (n = 360,000); AID 588405, 2011;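 active = inhibition of at least 50% at 20 µM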
CF NFkB inh conf – inhibitors of PAF-induced NF-kB signaling, retest, confirmation, cell-based, GFP fluorescence, single concentration; inhibition, % at 5 µM; KKLEB CF airway cells, overnight; AID 602472, 2012; actives 64% (n = 1,300); shares compounds with CF NFkB inh; in the data active = inhibition above about 40%;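 note: stimulus PAF is a Pseudomonas aeruginosa filtrate and not platelet activating factor; plate controls were DMSO wells with stimulus for no effect and unstimulated DMSO wells for full effect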
* marks the source's active call; other numbers are inactive results; ? = inconclusive; . = no result shown.

SMILES	TRPM1 prom inh	LMP1 NFkB inh	HIF-2a block	CF NFkB inh	KKLEB cytotox	Peg3 promoter	CF NFkB inh conf
COc1cccc(/C=N/n2c(N)c(S(=O)(=O)c3cccs3)c3nc4ccccc4nc32)c1OC	25	-58	3	54*	15	4	11
COc1ccc(NC(=O)Cn2ncc(Cl)c(Cl)c2=O)cc1S(=O)(=O)N1CCOCC1	-5	-14	37	55*	-14	97*	18
ON=C1c2ccccc2-c2ccccc21	-3	0	-12	62*	4	-77	53*
O=C([C@H]1O[C@@H](n2ccc(=O)[nH]c2=O)[C@H](O)[C@@H]1O)N1CCC(F)(F)CC1	.	.	11	-12	10	-8	.
Cc1ccc2c(c1)C(=O)C(=O)N2CCOc1ccccc1	-11	-1	-104	37	-17	-74	.
Cc1ccnc(NC(=O)c2ccc([N+](=O)[O-])o2)c1	13	-16	-138	51*	3	-66	20
Cc1cc(C)nc(NC(=S)NC(=O)c2ccccc2F)n1	.	.	-83	-19	10	-52	.
CC[n+]1c(/C=C2/C=C(C)CC(C)C2)sc2ccccc21 (configuration not stated)	35	-6	3	14	-10	6	.
COc1cc(CNC(=O)c2cc(-c3cc(Cl)ccc3C)n[nH]2)cc(OC)c1	.	.	-20	-6	-5	-13	.
O=C(COC(=O)c1c(F)cccc1F)Nc1cccc(S(=O)(=O)N2CCCCC2)c1	.	-11	1	-6	4	8	.
FC(F)(F)c1nnc2c(Sc3ccccc3)nc3ccccc3n12	59	-43	-60	79*	11	3	84*
Clc1ccc2nc(-c3cccc(SC4CCCCC4)c3)c(NCc3ccccc3)n2c1	-2	12	-36	14	-10	-17	.
CCc1ccc([C@@H]2C[C@H]3[C@@H](CN2S(=O)(=O)c2ccc(C)cc2)C(=O)C[C@@H](c2cccc(Cl)c2)N3S(=O)(=O)c2ccc(C)cc2)cc1	.	6	6	18	9	3	.
COc1ccc(-n2nc(C(=O)NCC(=O)NCCCN3CCOCC3)c3ccccc3c2=O)cc1	-2	-2	15	61*	12	15	15
CCN(C[C@H]1N[C@@](Cc2ccccc2)(C(=O)OC)[C@H]2C(=O)N(Cc3ccccc3)C(=O)[C@@H]12)C(=O)Nc1ccc(C(F)(F)F)cc1	7	4	-60	51*	6	31	35
CCN(CC(=O)Nc1ccc(OC)cc1)C(=O)c1cc(-c2cccs2)nn1-c1ccccc1	10	-10	10	54*	-11	50	51*
CC(=O)NC(c1ccc([N+](=O)[O-])cc1)c1c(O)ccc2ccccc12 (configuration not stated)	1	-18	23	-1	2	6	.
C=CCN1c2ccccc2Sc2cnccc21	.	-3	5	80*	-11	35	91*
COc1ccc(-c2csc(C(C)(O)c3ccccc3)n2)cn1 (configuration not stated)	.	.	-82	24	-3	-55	.
Cn1cc([N+](=O)[O-])c(C(=O)Nc2ccc(C3CCCCC3)cc2)n1	5	-32	-124	52*	-24	-35	-175
COc1ccc(CNC(=O)Nc2nc(C(N)c3ccccc3)cs2)cc1 (configuration not stated)	.	.	3	18	-4	19	.
CCc1cc2c(Sc3nc4ccccc4s3)ncnc2s1	16	43*	-5	67*	-46	15	89*
COc1cccc(/C=C2\SC(=S)N(CCCC(=O)Nc3cc(C)on3)C2=O)c1	-9	-2	34	7	-3	27	.
Cc1nc2c(O)c3c(c(O)c2nc1C)C1C=CC3CC1	63*	68*	-4	83*	-34	93*	85*
Cn1c(-c2nonc2N)nc2ccccc21	-10	-7	-21	-18	6	-23	.
SMILES	TRPM1 prom inh	LMP1 NFkB inh	HIF-2a block	CF NFkB inh	KKLEB cytotox	Peg3 promoter	CF NFkB inh conf
CCN(Cc1ccc2c(c1)OCO2)C(=O)/C=C/c1cccc(Br)c1	-10	-5	-81	3	-12	-53	.
COc1cc(C(=O)Nc2nnc(-c3sccc3C)s2)cc(OC)c1OC	-5	4	-14	54*	-45	-1	59*
COCCNC(=O)C1(C)CCN(C(=O)c2ccc3ccccc3n2)C1 (configuration not stated)	.	.	8	-3	1	5	.
COc1cc(OC)nc(Nc2nc(C(N)c3ccccc3Cl)cs2)n1 (configuration not stated)	.	.	12	50*	-36	38	8
CCOC(=O)N1C(=O)[C@](c2ccc(Cl)cc2)(C(C)C)N1C(=O)OCC	39	-1	26	51*	-6	68*	9
CCN(CC)c1ncnc2ccc(Br)cc12	12	14	19	71*	-17	15	40*
CN(C)c1ccc(-c2nn3c(-c4ccccc4Cl)nnc3s2)cc1	28	11	-17	54*	-35	9	68*
COc1ccccc1-c1nnc2sc(-c3cnccn3)nn12	20	4	-9	-7	0	16	.
CN(C)CCCN(C(=O)CCSc1ccccc1)c1nc2cc3c(cc2s1)OCO3	35	20	-5	56*	-15	91*	49*
Cc1ccc(-c2ccccc2[C@@H]2C[C@H]3CN(C)C(=O)[C@]34CCCN24)o1	4	0	8	-2	18	7	.
COCCN(C(=O)C1CCCC1)c1c(N)n(Cc2ccccc2)c(=O)[nH]c1=O	10	5	15	8	5	-1	.
CC(C)=CCC/C(C)=C/CNC(=O)C[C@H]1C[C@H](C(=O)N(C(C)C)C(C)C)[C@@]2(C)c3[nH]c4ccc(Cl)cc4c3CCN2C1=O	11	6	-7	19	-4	14	.
O=C(NCCc1c[nH]c2ccccc12)C(=O)NCC(c1ccco1)N1CCN(c2ccc(F)cc2)CC1 (configuration not stated)	13	-2	21	51*	-48	26	-17
COc1ccc(NC(=O)Cn2ncn3nc(-c4ccc(OC)cc4)cc3c2=O)cc1	6	-31	-16	54*	-33	-11	55*
c1csc(CNc2ncnc3ccc(-c4ccoc4)cc23)c1	-7	?	4	77*	-7	-11	92*
